The results in this text go back to PubChem BioAssay AID435006 (Sanford-Burnham Center for Chemical Genomics, 2010).

In all, about 1,300 compounds went through this assay and about 1,100 (85%) were called active. Cut-off read from the data, not from the text of the source: active = inhibition above about 48%; inactive = the rest. The set was probably picked from earlier hits. Not all results are given here.

This experiment can be described thus: NALP3 inhibitors retested in yeast, confirmation, luminescence, single concentration (AID 435006). The conditions noted are these: yeast expressing human NALP3, luminescence; at 10 µM; active compounds read high.
The inhibition is the relative decrease from the control value, in per cent. As to `Cc1ccc(-c2nn(C(C)(C)C)c3ncnc(N)c23)cc1`, the inhibition was 86.7% (active).
The result for `Cn1c(=O)c(C(=O)Nc2ncccn2)c(O)c2ccccc21` reads 60.5% (active); that for `COc1ccccc1OCc1nc2ccccc2s1`, 47.1% (active); that for `N#Cc1nc(Cc2ccccc2)oc1NCCc1ccccc1`, 48.6% (active).
The result for `CC1(C)CCSC(/C=C/c2ccccc2)=N1` reads 87.4% (active); that for `Fc1ccccc1-c1cc2cc3c(cc2cn1)OCO3`, 51.1% (active).
As for `CCCN(CC1CC1)C(=S)NC(=O)c1ccccc1Br`, the inhibition is 47.1% (active).
On to `Nc1c(-c2cccc(Cl)c2)cnn1-c1cccc([N+](=O)[O-])c1`, for which the inhibition was 61.2% (active).
Under `CC(C)C(=O)Nc1ccc2c(c1)oc1ccccc12` stands 2.95% (inactive); under `Cc1cc(C)nc(NC(=O)Nc2ccccc2C(F)(F)F)n1`, 68.8% (active); under `COc1ccc(OCc2nnc3n2N=C(c2ccccc2)C(CC(=O)O)S3)cc1` (centres undefined), 16.8% (inactive).
Under `O=C(CC(O)(C(F)(F)F)C(F)(F)F)Nc1ccc(Cl)c(Cl)c1` stands 97.9% (active); under `Cn1c(=NC(=O)c2ccco2)sc2cccc(F)c21`, 60.5% (active); under `O=[N+]([O-])c1cccc(/C=N/Nc2ncc(Br)cn2)c1`, 72.2% (active).
Turning to `O=C(Nc1ccc(Oc2ccccc2)cc1)c1ccco1`, the inhibition is 44.5% (inactive).
Take `CC(C)C(=O)N1CCN(CCN=CC2=C(O)CC(c3ccco3)CC2=O)CC1` (centres undefined): the inhibition is 74.3% (active).
The result for `Oc1c(Cl)cc(Cl)c(Cl)c1Cc1c(O)c(Cl)cc(Cl)c1Cl` reads 99% (active); that for `O=[N+]([O-])c1c(NCCO)cc(Sc2nc3ccccc3s2)c2nonc12`, 62.6% (active); that for `CCCNc1ncnc2sc(C)c(C)c12`, 60.5% (active).
Regarding `CC(C)Sc1ncnc2c1cnn2-c1ccccc1`, the inhibition was 48.7% (active).
Turning to `CC(C)n1c(COc2ccccc2)nc2ccccc21`, the inhibition was 70% (active).
Under `CCCc1nc2c(c(=O)c3ccccc3n2C)c(=O)n1C1CCCCCC1` stands 30.2% (inactive); under `O=C(Nc1ccc2oc(-c3ccccc3F)nc2c1)c1ccco1`, 82.2% (active); under `CCOC(=O)c1c(C)[nH]c(C(=O)COc2ccc3c(c2)OCO3)c1C`, 47% (inactive).
The result for `COc1cc(N2C(=O)CSC2=S)cc(OC)c1OC` reads 58.7% (active); that for `O=C(Nc1ccccc1Cl)/C(Cl)=C(\Cl)S(=O)c1ccccc1` (centres undefined), 64.3% (active).
Turning to `Cc1ccc(O)c(NC(=O)c2cc(-c3ccco3)on2)c1`, the inhibition is 76% (active).
The result for `CCCCCCC12CCC(C(=O)O)(CC1)CC2` reads 66.8% (active); that for `Cc1ccc(OCc2nc(C#N)c(N3CCCC3)o2)cc1`, 48.9% (active).
As for `Cc1csc(NC(=S)Nc2cccc(Cl)c2)n1`, the inhibition was -12% (inactive).
The result for `Cc1c(C(=O)N2CCCc3ccccc32)oc2ccccc12` reads 47.6% (inactive).
With `Oc1ccc(Br)cc1/C=N/Nc1ccccn1`, the inhibition is 66.3% (active).
Take `O=C(NCc1ccc2c(c1)OCO2)c1c(O)nc2sccn2c1=O`: the inhibition is 75.2% (active).
The result for `CCc1noc(C)c1C(=O)Nc1nc2ccc(OC)cc2s1` reads 78.5% (active).
The result for `O=C1C=C(c2ccc(Cl)cc2)C(=O)N1Nc1ccccc1` reads 55% (active); that for `CN=C1C=C/C(=N/N=c2\ccn(O)cc2C)C=C1C`, 57.2% (active); that for `O=C(Oc1c(-c2ccco2)oc2ccccc2c1=O)c1cccnc1`, 78.3% (active).
Turning to `CC1CC2=C(CC1/C=N/NC(N)=S)C(C)(C)CCC2` (centres undefined), the inhibition was -1.3% (inactive).
With `O=C(COc1ccccc1F)Nc1nc(-c2ccccn2)cs1`, the inhibition is 55.5% (active).
The result for `CC(=NCc1ccc2c(c1)OCO2)C1=C(O)c2ccccc2C1=O` reads 67.5% (active); that for `Cc1ccc(CSc2nsc(C)c2C#N)cc1`, 56.3% (active).
For `CCc1cc(C(=O)Nc2nnc(C3CC3)s2)sc1C`, the inhibition is 60.8% (active).
Take `O=C1CSC(=S)N1c1ccc(O)cc1`: the inhibition is 83.8% (active).
The result for `CC(=O)[C@@]12O[C@@H]1C[C@H]1[C@@H]3CC[C@H]4C[C@@H](O)CC[C@]4(C)[C@H]3CC[C@@]12C` reads 71.5% (active); that for `Cc1ccc2cccc(S(=O)(=O)N3CCN(c4ccccc4F)CC3)c2n1`, 65.9% (active); that for `O=C(CSc1ncnc2c1oc1ccccc12)NC1CCCC1`, 67.6% (active).
Under `Cc1cc(C)c(/C=C2\C(=O)Nc3ccccc32)[nH]1` stands 51.8% (active); under `COc1cccc(/C=N/Nc2cc(C)nc(-c3ccccc3O)n2)c1O`, 25.5% (inactive).
On to `COCCCNC(=O)/C=C/c1ccc(OCc2c(F)cccc2Cl)cc1`, for which the inhibition was 27.1% (inactive).
Consider `O=C(CSc1ccc(-c2ccc(-n3cccn3)cc2)nn1)Nc1ccc([N+](=O)[O-])cc1`, for which the inhibition was 41% (inactive).
Take `CC(C)(c1ccccc1)c1ccc(OCCN)cc1`: the inhibition is 71.8% (active).
Under `O=C(CCCN1C(=O)/C(=C\c2ccco2)SC1=S)Nc1cccc2ccccc12` stands 52.9% (active); under `CN(C)c1ccnc2sc(C(=O)c3ccccc3)c(N)c12`, 68% (active).
Consider `Cc1ccc(OCc2nc3ccccc3n2C)cc1`, for which the inhibition is 78.3% (active).
`CCSc1nc2sc3c(c2c(=O)n1-c1ccc(C)cc1)CCN(C)C3`: the inhibition is 69.4% (active).
Under `Cc1cc(C(=O)COc2ccc(Br)cc2F)c(C)n1C1CC1` stands 54.5% (active); under `COc1ccccc1C(=O)Nc1ccc(NC(=O)c2ccco2)c(C)c1`, 60.8% (active); under `C[C@@H]1C[C@@H]2O[C@H]2/C=C\C=C\C(=O)Cc2c(Cl)c(O)cc(O)c2C(=O)O1`, 72.4% (active).
For `N#Cc1nc(COc2ccc(Cl)cc2)oc1N1CCCC1`, the inhibition is 30.3% (inactive).
As to `CCN(CC)c1ccc(/C=N/Nc2nc(C)cc(C)n2)c(O)c1`, the inhibition was 40.4% (inactive).
`Cc1ccnc(Nc2nc3ccccc3s2)n1`: the inhibition is 73% (active).
Under `Cc1cccc(NC(=S)NC(=O)c2ccc(Br)o2)c1` stands 63.5% (active).
Regarding `O=C(Nc1ccccc1)c1cc2ccccc2[nH]1`, the inhibition is 73.6% (active).
The result for `O=[N+]([O-])/C=C/c1ccc2c(ccn2Cc2ccccc2)c1` reads 78.7% (active).
